Assay results as given in paper PMC10668032, “Altered binding affinity of SIX1-Q177R correlates with enhanced WNT5A and WNT pathway effector expression in Wilms tumor”.
In all, about 33,000 sequences were measured (“e-score”: median about -0.053, highest 2% from about 0.38 on). For the sample, the highest values were picked, then their nearest neighbours and some sequences at random.

target: T1, SIX1 homeodomain (reference allele) (human, UniProt Q15475 108-198); experiment: universal protein binding microarray; Universal all-10-mer PBM (8x60K, AMADID 030236), 300 nM GST-tagged protein, Alexa Fluor 488 anti-GST; buffer, salt, pH and temperature not stated (as in Berger); high values mean tight binding; details: protein: ivt; tags: N-terminal GST; dsDNA, one strand shown
T1 sequence: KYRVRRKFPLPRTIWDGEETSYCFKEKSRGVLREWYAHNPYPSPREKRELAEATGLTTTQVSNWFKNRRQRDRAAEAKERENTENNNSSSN
Method in brief: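 GST-tagged homeodomains were made by in vitro transcription/translation and quantified by anti-GST western blot against a recombinant GST standard curve. They were applied in duplicate at 300 nM final concentration to universal 'all 10-mer' protein binding microarrays (8×60K format). Binding was quantified as 8-mer E-scores with the Universal PBM Analysis Suite.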

| Sequence | binding signal [E-score] |
| --- | --- |
| ATACGTCG | 0.284 ± 0.0738 |
| ATCTCCTG | 0.298 ± 0.00608 |
| CTACTATC | 0.273 ± 0.0271 |
| ACCGATCG | 0.272 ± 0.0437 |
| CCGCCTGA | 0.228 ± 0.0274 |
| ACGGATGA | 0.211 ± 0.0174 |
| ATCGGGGC | 0.198 ± 0.0293 |
| ATCACCGG | 0.291 ± 0.0263 |
| GGATACAC | 0.405 ± 0.0186 |
| AGAGTGTA | 0.223 ± 0.0204 |
| AGGGGGTA | 0.294 ± 0.0383 |
| GTATAAAC | 0.185 ± 0.0191 |
| GATATCCC | 0.487 ± 0.00837 |
| AGATCATA | 0.323 ± 0.00987 |
| ATACATGA | 0.231 ± 0.0327 |
| AGATCGGC | 0.216 ± 0.0174 |
| TAGATACA | 0.25 ± 0.019 |
| AGTATACT | 0.219 ± 0.0526 |
| ATACGTGG | 0.272 ± 0.04 |
| ATCAGATC | 0.394 ± 0.0295 |
| TACCCACA | 0.196 ± 0.0401 |
| CCGTATCG | 0.457 ± 0.0169 |
| AGTATCTC | 0.376 ± 0.0377 |

| Sequence | binding signal [E-score] |
| --- | --- |
| GATAGTCC | 0.24 ± 0.023 |
| AATATGTG | 0.197 ± 0.0339 |
| AGTATCAG | 0.46 ± 0.0186 |
| CATGAAAG | 0.157 ± 0.0184 |
| TAGGGAGA | 0.177 ± 0.0683 |
| CCGATGAG | 0.173 ± 0.0124 |
| ATCACTGA | 0.243 ± 0.0373 |
| ATCACCAG | 0.166 ± 0.0324 |
| GATGGGTA | 0.223 ± 0.0133 |
| ATGATACC | 0.4885 ± 0.000523 |
| CGTATTAG | 0.174 ± 0.0547 |
| GTATCGGA | 0.451 ± 0.0142 |
| ACATATCA | 0.446 ± 0.0429 |
| TACACTGA | 0.178 ± 0.0145 |
| CGGTGTTA | 0.312 ± 0.0102 |
| ATCACCTG | 0.33 ± 0.0102 |
| CCGATATA | 0.333 ± 0.0187 |
| ACGATACA | 0.3689 ± 0.00151 |
| CCGTATCC | 0.438 ± 0.0211 |
| GGATCCCC | 0.419 ± 0.0404 |
| AGATCAGA | 0.215 ± 0.0541 |
| CTGTATTA | 0.18 ± 0.00737 |
| AGATATGA | 0.291 ± 0.0439 |

| Sequence | binding signal [E-score] |
| --- | --- |
| CTATATCA | 0.412 ± 0.033 |
| ACCTGATC | 0.31 ± 0.0291 |
| CGATCATA | 0.276 ± 0.0116 |
| AGATATCG | 0.434 ± 0.0383 |
| CTGGTATA | 0.255 ± 0.0119 |
| CCGATCTA | 0.2622 ± 0.00225 |
| ATATTCTC | 0.269 ± 0.0439 |
| CCTCTAGA | 0.158 ± 0.0403 |
| ATCCGCGA | 0.259 ± 0.011 |
| AAGGGTAT | 0.41 ± 0.0209 |
| ATACAGTC | 0.163 ± 0.00378 |
| TACCGATA | 0.375 ± 0.0115 |
| ACACCTTG | 0.186 ± 0.0328 |
| ATCAGATG | 0.319 ± 0.0136 |
| GATAATGC | 0.16 ± 0.00226 |
| ATAGCGGA | 0.227 ± 0.0403 |
| ACGTATAT | 0.271 ± 0.065 |
| CTTATACC | 0.275 ± 0.0521 |
| CTCCTATC | 0.2712 ± 0.00126 |
| CGTAATAC | 0.256 ± 0.0115 |
| AGCCAGAT | 0.176 ± 0.0223 |
| ACACCAAA | 0.263 ± 0.0137 |
| TCATCGGA | 0.176 ± 0.0293 |

| Sequence | binding signal [E-score] |
| --- | --- |
| ACGATCAT | 0.186 ± 0.0246 |
| ATCCCGGG | 0.345 ± 0.0141 |
| ATCTGACC | 0.282 ± 0.0195 |
| ATATGGCA | 0.204 ± 0.0271 |
| TATCAATA | 0.407 ± 0.0444 |
| ACCCATAT | 0.3794 ± 0.00238 |
| CTGGATCA | 0.326 ± 0.0378 |
| AGCTATAC | 0.235 ± 0.02 |
| CCGTCTCA | 0.268 ± 0.0487 |
| ATCCGGCC | 0.316 ± 0.022 |
| CTGACACC | 0.468 ± 0.0134 |
| ATACTGTG | 0.226 ± 0.0353 |
| CGATCATC | 0.3167 ± 0.00296 |
| ATCCGCCC | 0.373 ± 0.0127 |
| ATCATGTG | 0.328 ± 0.0175 |
| CGATATAG | 0.362 ± 0.0306 |
| TACTCACA | 0.165 ± 0.0208 |
| TCGCGACA | 0.193 ± 0.0437 |
| AGGATAGG | 0.306 ± 0.0312 |
| GCCGATCC | 0.352 ± 0.0357 |
| CGACTATC | 0.246 ± 0.0396 |
| AATGAGCC | 0.158 ± 0.0559 |
| ATACCGGC | 0.319 ± 0.00766 |

| Sequence | binding signal [E-score] |
| --- | --- |
| GGTTCATA | 0.154 ± 0.00678 |
| ATATCAAT | 0.421 ± 0.0559 |
| CGAATACG | 0.2 ± 0.0406 |
| ATCACGCA | 0.203 ± 0.00725 |
| CTATCTCC | 0.217 ± 0.0476 |
| AGGGATAT | 0.45 ± 0.0188 |
| ATATCTTG | 0.271 ± 0.0944 |
| ACACGACT | 0.162 ± 0.0387 |
| AGTATATC | 0.383 ± 0.0642 |
| AGATCTCA | 0.262 ± 0.0503 |
| AGGGATGA | 0.176 ± 0.025 |
| GATACTAA | 0.362 ± 0.0288 |
| ATACCTAT | 0.398 ± 0.0488 |
| AGCTATAT | 0.2 ± 0.0474 |
| GATTATGC | 0.265 ± 0.0543 |
| ACAGTATA | 0.287 ± 0.0542 |
| TAGCGATA | 0.3796 ± 0.0024 |
| ACGATTAA | 0.152 ± 0.0367 |
| CTATCACA | 0.311 ± 0.0251 |
| AGTATCTG | 0.317 ± 0.0419 |
